Results: the supplement of paper PMC3414501
Where a name gives a salt, the structure may show the parent alone. Unmarked numbers belong to inactive results.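 Rule for the calls: active = HIS4 sensitivity z-score above 5 vs DMSO controls; inactive = score 5 or below.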

tested on: S. cerevisiae NKY1551 his4x/his4B, sporulating; experiment: HIS4 meiotic recombination assay sensitivity score (z-score vs DMSO controls); higher = stronger inhibition of sporulation/recombination, active = hit call of the paper

Structure (SMILES) | HIS4 meiotic recombination assay sensitivity score
CC(C)NCC(O)c1ccc(NS(C)(=O)=O)cc1 (stereo not drawn) [Sotalol hydrochloride] (stock concentration (mM, diluted 1:100): 8.8) | -0.43
C[C@H](CCC(=O)O)[C@H]1CC[C@H]2[C@@H]3C(=O)C[C@@H]4CC(=O)CC[C@]4(C)[C@H]3CC(=O)[C@]12C [Dehydrocholic acid] (stock concentration (mM, diluted 1:100): 10) | -0.93
Nc1nc(Cl)nc2c1ncn2[C@H]1C[C@H](O)[C@@H](CO)O1 [2-Chloro-2-Deoxyadenosine] (stock concentration (mM, diluted 1:100): 10) | -1.07
CCC(=O)NS(=O)(=O)c1ccc(-c2c(-c3ccccc3)noc2C)cc1 [Parecoxib] (stock concentration (mM, diluted 1:100): 9.8) | 0.05
Nc1nc2ccc(Cl)cc2c2nc(-c3ccco3)nn12 (stock concentration (mM, diluted 1:100): 10) | -0.12
Nc1nc(Cl)nc2c1ncn2[C@@H]1O[C@H](CO)[C@@H](O)[C@H]1O [2-Chloroadenosine] (stock concentration (mM, diluted 1:100): 10) | -0.54
c1ccc(-c2ccc(C(c3ccccc3)n3ccnc3)cc2)cc1 (stereo not drawn) [Bifonazole] (stock concentration (mM, diluted 1:100): 10) | -0.93
COc1cc(/C=C/c2ccc(O)cc2)cc(OC)c1 [Pterostilbene] (stock concentration (mM, diluted 1:100): 10) | -0.31
